The values below come from PubChem BioAssay (NCATS).

Unmarked numbers belong to inactive results. Results filed as inconclusive are left out. Activity calls are given as the source filed them. Unless noted, the call rests on the fitted dose curve; in most records, active means well fitted curve in the direction sought with a large enough effect; inconclusive means small, poorly fitted or top-dose-only effect, or another doubt; inactive means no such curve, though single readings can be large; an effect the other way counts as inactive or inconclusive.

Chain of Cytochrome P450 3A4 (Homo sapiens) (P08684 whole entry, looked up): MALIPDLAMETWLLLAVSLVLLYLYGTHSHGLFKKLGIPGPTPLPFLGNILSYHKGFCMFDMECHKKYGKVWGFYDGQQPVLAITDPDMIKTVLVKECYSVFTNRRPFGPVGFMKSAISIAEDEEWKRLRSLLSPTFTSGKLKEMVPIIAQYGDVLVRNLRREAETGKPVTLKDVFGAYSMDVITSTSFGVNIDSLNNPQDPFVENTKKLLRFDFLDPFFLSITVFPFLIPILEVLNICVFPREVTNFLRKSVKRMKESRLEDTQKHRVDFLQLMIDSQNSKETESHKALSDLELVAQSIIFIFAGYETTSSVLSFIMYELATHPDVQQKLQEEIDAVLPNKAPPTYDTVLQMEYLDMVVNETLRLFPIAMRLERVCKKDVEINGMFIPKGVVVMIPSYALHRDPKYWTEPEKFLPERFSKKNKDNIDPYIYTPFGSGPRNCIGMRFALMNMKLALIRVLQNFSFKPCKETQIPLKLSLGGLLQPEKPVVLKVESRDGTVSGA

The first assay deals with Cytochrome P450 3A4 (Homo sapiens) (UniProt P08684). In words: qHTS Assay for Activators of Cytochrome P450 3A4 (AID 885). Further: nearly all actives have a fitted effect of over 65% in size. The conditions noted are these: recombinant CYP3A4, Luciferin-PPXE luminescence, 60 min; series mostly up to 57.1 µM; activity change, positive = activation: at the top concentration. In short, it runs like this:
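20nM CYP3A4 + 25uM Luciferin-PPXE (=KM), 200mM KPO4; cpd 10 min RT; NADPH regen, 60 min RT; stop w/ detection buffer, 20 min; luminescence. Normalized to 57 uM ketoconazole.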
`CCCCCCCC/C=C\CCCCCCCC(=O)NCCO`: the “activity change, positive = activation” value was -42.4%.

With `CC(N)C(=O)OC(C)(C)Cc1ccc(Cl)cc1` (configuration not stated), the “activity change, positive = activation” value was -81.4%.

`O=C(Nc1cccc(C(=O)Nc2ccc(S(=O)(=O)O)c3cc(S(=O)(=O)O)cc(S(=O)(=O)O)c23)c1)Nc1cccc(C(=O)Nc2ccc(S(=O)(=O)O)c3cc(S(=O)(=O)O)cc(S(=O)(=O)O)c23)c1`: the “activity change, positive = activation” value is -31.3%.

As for `NC[C@@H]1O[C@H](C23CC4CC(CC(C4)C2)C3)Cc2c1ccc(O)c2O`, the Potency entry is “inactive”.

As to `C[N+](C)(CCCCCC[N+](C)(C)CCCN1C(=O)c2cccc3cccc(c23)C1=O)CCCN1C(=O)c2cccc3cccc(c23)C1=O`, the “activity change, positive = activation” value is -42.7%.

As to `O=c1cc(-c2ccccc2)oc2c(O)c(O)ccc12`, the “activity change, positive = activation” value is -59.6%.

In the case of `O=C(/C=C/c1ccc(O)c(O)c1)OCCc1ccccc1`, the “activity change, positive = activation” value was -35.4%.

Turning to `COC1=C(OC)C(=O)c2ccccc2C1=O`, the “activity change, positive = activation” value is -83.3%.

As to `CN(C)c1nc(N)c(C(=O)N=C(N)N)nc1Cl`, the “activity change, positive = activation” value was -35.8%.

Test system in the next assay: not listed separately
In words: qHTS Assay for Identification of Small Molecule Antagonists for NFkB Signaling Pathway (AID 895; active means well fitted inhibition curve with a large enough effect in the signal ratio, with a control signal flat, not every such curve was filed as active; the % refers to the signal ratio; further: on the % scale 0 is the no-effect control and ±100 the full control effect). The following applies: NFkB beta-lactamase reporter cells, FRET ratio 460/530, stimulated with 10 pM TNF alpha; series mostly up to 38.3 µM; activity change, negative = inhibition: at the top concentration. A digest of the protocol: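 ME-180 NFkB-bla cells (beta-lactamase under NFkB response element), plated overnight, treated with compound then 10 pM TNF alpha (about EC50) for 5 hrs at 37 C. LiveBLAzer FRET read at 460/530 nm emission, 405 nm excitation.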
For the compound `C[N+]1(C)CCC(OC(=O)C(c2ccccc2)c2ccccc2)CC1`, the “activity change, negative = inhibition” value is 10.5%.

For the compound `COc1cc(OC)c(/C=C2/C(=O)Nc3ccccc32)c(OC)c1`, the “activity change, negative = inhibition” value was 15%.

Regarding `Cn1c(=O)c2[nH]c(-c3ccccc3)nc2n(C)c1=O`, the “activity change, negative = inhibition” value is -5.65%.

With `O=c1[nH]c2cc(Cl)c(Cl)cc2[nH]c1=O`, the “activity change, negative = inhibition” value was -1.16%.

Test system in a further assay: not listed separately
In words: Confirmation and Secondary Assay for Modulators of Hemoglobin Beta Chain Splicing at IVS2 654 locus (AID 910).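 Further: HeLa cells stably carrying EGFP split by mutant beta-globin IVS2-654 intron; % of control where 0% means no effect.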 The following applies: HeLa EGFP-654 splicing reporter, GFP fluorescence, 48 h; series mostly up to 46.1 µM; activation (splicing correction): at the top concentration. In short, it runs like this:
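HeLa cells stably expressing EGFP interrupted by β-globin IVS2-654 intron, seeded overnight in Opti-MEM/2% FCS, then treated 2 days at 37 °C. Restored splicing read as total peak GFP intensity per well by laser scanning cytometry (488 nm excitation, 500–520 nm emission); 500 nM antisense PNA as control.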
In the case of `CCCCC1C(=O)N(c2ccccc2)N(c2ccc(O)cc2)C1=O` (configuration not stated), the “activation (splicing correction)” value was 9.04%.

Turning to `Cc1c(N)c(=O)n(-c2ccccc2)n1C`, the “activation (splicing correction)” value is -2.47%.

As for `O=C(/C=C/c1ccc(O)cc1)c1ccc(O)cc1O`, the “activation (splicing correction)” value is 16.7%.

Consider `CC1OC1P(=O)(O)O` (configuration not stated), for which the “activation (splicing correction)” value is 4.9%.

As for `CC(N)C(=O)OC(C)(C)Cc1ccc(Cl)cc1` (configuration not stated), the “activation (splicing correction)” value is 0.329%.

In the case of `CN1CCc2cccc3c2C1Cc1ccc(O)c(O)c1-3` (configuration not stated), the “activation (splicing correction)” value was -1.41%.

In the case of `Nc1ccc(C(=O)O)c(O)c1`, the compound was called inactive.

`CN1C2CCC1CC(OC(=O)C(O)c1ccccc1)C2` (configuration not stated): the “activation (splicing correction)” value is 0.681%.

On to `O=c1[nH]c2cc(Cl)c(Cl)cc2[nH]c1=O`, for which the “activation (splicing correction)” value is -0.176%.

With `O=c1cc(-c2ccccc2)oc2c(O)c(O)ccc12`, the “activation (splicing correction)” value was -5.64%.

As to `O=C(O)c1cc(=O)c2ccccc2[nH]1`, the “activation (splicing correction)” value was 9.25%.

On to `O=C(/C=C/c1ccc(O)c(O)c1)OCCc1ccccc1`, for which the “activation (splicing correction)” value was -3.12% [at 38.3 µM].

Consider `COc1cc(NC(C)CCCN)c2ncccc2c1` (configuration not stated), for which the “activation (splicing correction)” value was -2.19%.

Consider `CCCCCCOc1ccccc1C(N)=O`, for which the “activation (splicing correction)” value was -8.66%.

Test system in another assay: not listed separately
In words: qHTS Assay for Identification of Small Molecule Agonists for Thrombopoietin (TPO) Signaling Pathway (AID 917). Further: on the % scale 0 is the no-effect control and ±100 the full control effect. The following applies: TPO signaling pathway reporter cells, agonist qHTS, stimulated with TPO at its EC50; series mostly up to 38.5 µM; activity, positive = activation: at the top concentration. A digest of the protocol:
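We measured Glycoprotein IIb promoter–luciferase output in IL-3-starved Ba/F3 murine cells expressing the human TPO receptor after 24 hrs at 37 C with compounds and 26 pM TPO.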
Turning to `CCCCCCCC/C=C\CCCCCCCC(=O)NCCO`, the “activity, positive = activation” value was -16.9%.

Take `C[N+]1(C)CCC(OC(=O)C(c2ccccc2)c2ccccc2)CC1`: the “activity, positive = activation” value was -9.42%.

As for `O=S(=O)(c1cccc2c(I)cccc12)N1CCCNCC1`, the “activity, positive = activation” value was -6.42%.

In the case of `O=C1NC(O)=NC1(c1ccccc1)c1ccccc1`, the “activity, positive = activation” value was -12%.

As to `CC(C)NC[C@H](O)COc1cccc2[nH]ccc12`, the “activity, positive = activation” value was 3.97%.

Take `CC1(C)CCC=[N+]1[O-]`: the “activity, positive = activation” value was -8.64%.

In the case of `Cn1c(=O)c2[nH]c(-c3ccccc3)nc2n(C)c1=O`, the “activity, positive = activation” value is -19.6%.

For the compound `N[C@@H](CC(=O)O)C(=O)O`, the “activity, positive = activation” value is -9%.

On to `NC(=O)C(=O)O`, for which the “activity, positive = activation” value was -13.4%.

Regarding `O=C(Nc1cccc(C(=O)Nc2ccc(S(=O)(=O)O)c3cc(S(=O)(=O)O)cc(S(=O)(=O)O)c23)c1)Nc1cccc(C(=O)Nc2ccc(S(=O)(=O)O)c3cc(S(=O)(=O)O)cc(S(=O)(=O)O)c23)c1`, the “activity, positive = activation” value was -14.4%.

As for `CN(C)C(N)=NCCC[C@H](N)C(=O)O`, the “activity, positive = activation” value is -10.5%.

Consider `C[N+](C)(CCCCCC[N+](C)(C)CCCN1C(=O)c2cccc3cccc(c23)C1=O)CCCN1C(=O)c2cccc3cccc(c23)C1=O`, for which the “activity, positive = activation” value is 3.11%.

For the compound `O=C(O)c1cc(=O)c2ccccc2[nH]1`, the “activity, positive = activation” value was -15.7%.

Turning to `CN1CCc2ccccc2Cc2[nH]c3ccccc3c2CC1`, the “activity, positive = activation” value was -22.9%.

As for `CN(C)c1nc(N)c(C(=O)N=C(N)N)nc1Cl`, the “activity, positive = activation” value was -6.91%.
